Compound activity as filed in PubChem BioAssay.
In the library only some 15% were active in any assay of this set; here they are far more common.
Pf growth 48h = Primary qHTS for delayed death inhibitors of the malarial parasite plastid, 48 hour incubation; Potency, µM (series often up to 28.7 µM), for the others: at the top dose activity change, negative = inhibition, actives largely listed as inhibitors; P. falciparum luciferase growth in erythrocytes, 48 h; AID 504832, 2011; actives 5.9% (n = 310,000); also: potency is read from the fitted curve at half-maximal effect; % is scaled to controls: 0 for no effect and ±100 for the full control effect
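In quantitative HTS format, infected erythrocytes bearing luciferase-reporter parasites were treated for a single generation at 37 C. Luminescence after adding detection reagent served as the growth measure.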
HCV inhibitor = qHTS Assay for Inhibitors of Hepatitis C Virus (HCV). Huh7.5.1 HCVcc-Cre infection, luciferase reporter, 44 h. Potency, µM (series often up to 41.8 µM), inactives show at the top dose activity change, negative = inhibition, actives largely listed as inhibitors. actives 3.4% (n = 340,000). AID 651820, 2012; also: potency is read from the fitted curve at half-maximal effect; % is scaled to controls: 0 for no effect and ±100 for the full control effect
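A cell-based infection assay in which seeded cells (1,000 per well) receive test compound after 4 h, are inoculated with HCVcc-Cre at approximately 0.5 moi, and are incubated 44 h before luminescence detection.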
Sm TGR block = qHTS Assay for the Inhibitors of Schistosoma Mansoni Peroxiredoxins; actives 3% (n = 360,000); AID 485364, 2010; purified TGR, DTNB reduction, TNB absorbance 405 nm; Schistosoma mansoni thioredoxin glutathione reductase (TGR), Q962Y6; Potency, µM (series often up to 114 µM), for the others: at the top dose activity change, negative = inhibition, hits mostly inhibitors; also: potency is read from the fitted curve at half-maximal effect; % is scaled to controls: 0 for no effect and ±100 for the full control effect; nearly all actives have a fitted effect of over 60% in size
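TGR 20 nM + NADPH 100 uM (dispensed conc.), cpd preinc 15 min RT; start with NADPH (500 uM addition) then DTNB (15 mM addition). Kinetic TNB absorbance, 405 nm filter. Four-parameter Hill fit across titration.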
SARS PLpro yeast = qHTS of Yeast-based Assay for SARS-CoV PLP; S. cerevisiae expressing SARS-CoV PLpro, growth rescue; Potency, µM (top dose mostly 32.9 µM), inactives show at the top dose activity, positive = growth rescue, actives largely listed as activators; actives 0.19% (n = 330,000); AID 485353, 2010; calls by dose curve; also: potency is read from the fitted curve at half-maximal effect; 0% is about no effect; nearly all actives have a fitted effect of over 55% in size
Pf growth 96h = Primary qHTS for delayed death inhibitors of the malarial parasite plastid, 96 hour incubation | P. falciparum luciferase reporter growth, 96 h | Potency, µM (series often up to 28.7 µM), for the others: at the top dose activity change, negative = inhibition, hits mostly inhibitors | actives 6.9% (n = 320,000) | AID 504834, 2011; also: potency is read from the fitted curve at half-maximal effect; % is scaled to controls: 0 for no effect and ±100 for the full control effect
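P. falciparum expressing integrated firefly luciferase, in erythrocytes at 2% hematocrit, 0.05% parasitemia, incubated with compounds 96 h at 37 C, 5% CO2. Growth inhibition read as loss of luminescence; two-generation exposure targets delayed-death apicoplast inhibitors.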
HCMV inh = qHTS Assay for inhibitors of the human cytomegalovirus (HCMV); HFF cells, HCMV-luciferase reporter, 72 h; stronger effect = lower value; activity change, negative = inhibition, % at 57.5 µM; actives 4.5% (n = 410,000); in the data active = activity change below about -60%; inconclusive = no clear call, values can overlap the other calls; inactive = above about -39%; also: % is scaled to controls: 0 for no effect and ±100 for the full control effect
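Cell-based, HFFs, 1000 cells/well, 16 h 37C; cpds in DMSO + HCMV-luc, MOI 1 PFU/cell; 72 h 37C; OneGlo luminescence after 5 min RT; norm. to buffer vs Salinomycin 10uM.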
Active calls of the source: *; ? = inconclusive; / = no result given. Unless noted, calls follow the shape of the dose curve; as a rule, active = well fitted curve in the direction sought with a large enough effect; inconclusive = small, poorly fitted or top-dose-only effect, or another doubt; inactive = no such curve, though single readings can be large; an effect the other way counts as inactive or inconclusive.

SMILES	Pf growth 48h	HCV inhibitor	Sm TGR block	SARS PLpro yeast	Pf growth 96h	HCMV inh
COc1cc(/C=C2\SC(=Nc3ccccc3OC)NC2=O)ccc1O	-16.4%	-24.5%	-1.8%	0.6%	22.2%	-12.1
Cc1ccc(-n2ncc3c(NCCC4=CCCCC4)ncnc32)cc1	/	/	1.4%	/	/	37.8
O=c1[nH]c2ccccc2cc1CN(Cc1ccco1)S(=O)(=O)c1ccccc1	-2.3%	-9.5%	-30.5%	-1.8%	8.1%	-36.2
COc1ccc(CCC(=O)Nc2cc(S(=O)(=O)N3CCCCC3)ccc2N(C)C)cc1	10.4µM*	11.7%	-14.5%	2.2%	?	0.0
CCOC(=O)Cn1nc(-c2ccccc2)c(-c2ccccc2)nc1=O	0.7%	27.6%	-4.5%	1.4%	4.4%	?
CCOc1cccc(C=NNC(=O)C(=O)Nc2cccc(C(F)(F)F)c2)c1O	/	/	/	/	/	-62.3*
CN(C(=O)CN1C(=O)S/C(=C\c2ccc(Cl)cc2)C1=O)C1CCS(=O)(=O)C1 (stereo unspecified)	-12.0%	16.6%	-14.2%	8.7%	-10.8%	-37.5
CC(=O)NNS(=O)(=O)c1ccc(-c2cc(C(F)(F)F)n(C)n2)s1	1.2%	2.1%	11.7%	-0.9%	-14.0%	7.6
COc1ccc(CC(=O)N[C@@H]2c3cc(OC)c(OC)cc3C[C@H]2O)cc1	/	-29.4%	/	3.9%	/	-7.7
c1csc(CNc2ncnc3sccc23)c1	/	?	/	/	/	-78.5*
COc1cc(S(=O)(=O)N(Cc2ccc(C)cc2)C2CCCCC2)ccc1-n1cnnn1	5.86µM*	-13.4%	8.8%	-41.8%	/	-35.7
CC(=O)Nc1nc2c(ncn2COCCOC(C)=O)c(=O)[nH]1	3.9%	6.2%	0.1%	0.5%	13.1µM*	/
CC(C)Cc1nc(NCCN2CCOCC2)c(C#N)c2c1COC(C)(C)C2	11.7µM*	-16.2%	-21.1%	-5.9%	/	-30.8
CN(C)c1ccc(Cc2cc3c(O)ccc(O)c3cc(Cc3ccc(N(C)C)cc3)c2=O)cc1	/	11.2µM*	/	/	/	-10.8
CCCOc1ccc(C2C(=O)N(C3CCCCCC3)CC(=O)N2CCC)cc1OC (stereo unspecified)	/	/	1.4%	/	/	-37.6
COc1cc(OC)c(S(=O)(=O)Nc2ccc(C(=O)O)cc2)cc1S(=O)(=O)Nc1ccc(C(=O)O)cc1	6.7%	17.3%	-3.3%	2.1%	22.1%	-5.3
CCOC(=O)N1CCc2c(sc3c2c(=O)n(Cc2ccccc2)c(=O)n3CC(=O)NCC2CCCO2)C1 (stereo unspecified)	5.86µM*	10.6%	-4.9%	-2.4%	?	-24.8
O=C(NCc1cccs1)C1CC(=O)N(c2ccccc2)C1 (stereo unspecified)	-3.2%	-0.2%	2.1%	3.5%	-10.5%	7.9
CS(=O)(=O)N(Cc1ccccc1Cl)c1ccc(C(=O)NCc2ccccn2)cc1	?	9.4%	-2.9%	14.2%	10.4µM*	-21.8
CC(Nc1ccc(Br)cc1)C(=O)N/N=C/c1ccccc1OCc1ccccc1 (stereo unspecified)	/	-8.1%	4.2%	4.4%	-3.1%	8.6
Cc1ccc(CNC(=O)c2c(-c3ccccc3Cl)noc2C)cc1	21.7%	-10.9%	-27.5%	-2.8%	-26.9%	?
O=[N+]([O-])c1ccc(NN=Cc2ccccc2O)nc1	/	?	/	/	/	-97.6*
O=C(CN(c1ccccc1)S(=O)(=O)c1ccccc1)N/N=C/c1ccco1	6.5%	-1.9%	-26.4%	-21.4%	3.7µM*	-3.9
CCOC(=O)n1c(=O)oc2ccc(Cl)cc21	-1.5%	0.1%	0.0%	-25.5%	12.6%	20.2
CC1(C)CC1C(=O)Nc1ccc([N+](=O)[O-])cc1Br (stereo unspecified)	18.7%	?	1.1%	7.1%	17.2%	-31.7
SMILES	Pf growth 48h	HCV inhibitor	Sm TGR block	SARS PLpro yeast	Pf growth 96h	HCMV inh
O=C(NCC(=O)N1CCC(N2CCCCC2)CC1)C1CCCCC1	8.9%	11.2%	-4.0%	3.8%	1.17µM*	17.3
CC1=C(C(=O)OCc2ccc(C)cc2)C(c2ccc(O)c([N+](=O)[O-])c2)NC(=O)N1 (stereo unspecified)	11.7µM*	0.5%	-0.9%	1.9%	-4.0%	?
COc1ccccc1-c1noc2c1C(=O)N(Cc1cn(-c3ccccc3OC)nn1)CC2	/	/	/	/	/	-3.2
O=C(Cn1ncc(Cl)c(Cl)c1=O)c1ccc2c(c1)OCCO2	/	2µM*	/	-34.7%	/	-81.1*
O=C1N(c2ccccc2)C[C@@H]2C[C@@H](c3cc4ccccc4o3)N3CCC[C@@]123	-14.6%	?	-12.8%	-0.4%	13.1µM*	-99.4*
C[C@@H]1CN(S(=O)C(C)(C)C)[C@@H](CCO)/C1=C\CCO (stereo partly specified)	/	15.9%	/	/	/	-2.7
COc1nnc(-c2ccc(C)c(S(=O)(=O)NCC3CCCO3)c2)c2ccccc12 (stereo unspecified)	?	-14.3%	-10.6%	3.3%	-5.0%	2.7
CC(=O)N1CCc2c(sc3c2c(=O)n(Cc2ccccc2)c(=O)n3Cc2ccccc2F)C1	/	/	-0.9%	/	/	-1.2
COC(=O)c1ccc(Cl)c(NC(=O)Cc2ccccc2[N+](=O)[O-])c1	11.7%	13.9%	-7.0%	18.6%	19.3%	-71.7*
O=C(NCCO)C(=O)NCC(c1ccc2c(c1)OCO2)N1CCOCC1 (stereo unspecified)	/	/	-1.9%	/	/	24.1
COCCNC(=O)/C=C/c1c(Cl)cccc1Cl	29.9%	-21.4%	-12.5%	5.4%	?	?
COCC1CCCN(C(=O)c2ccc3nc(Cc4cccc(Cl)c4)oc3c2)C1 (stereo unspecified)	1.3%	-15.7%	9.1%	-0.3%	33.6%	7.7
COc1ccc(N(CC(=O)NCc2ccco2)S(=O)(=O)c2ccccc2)cc1	-10.5%	1.9%	2.1%	0.8%	6.57µM*	13.2
CSCCCc1cn([C@@H](CO)C(=O)NCCCCCCCCCCC(=O)N2CCNCC2)nn1	14.7µM*	4.0%	-13.9%	2.7%	-77.3%	-24.5
CN1c2ccccc2C(C)(C)C12CC(c1ccc(S(=O)(=O)N3CCCCC3)cc1)=NO2 (stereo unspecified)	-11.2%	7.8%	1.3%	-4.2%	-20.1%	-70.3*
COc1ccccc1-c1nnc(-c2ccc(N3CCOCC3)cc2)o1	?	-24.4%	-21.2%	3.6%	1.65µM*	68.1
